About 2,000 (36%) of roughly 5,500 compounds were called active. About 18% were inconclusive and are not listed. This is one part of the list. Unmarked numbers belong to inactive results. No stated cut-off is given here; in the data, active means normalized growth mostly below about 0.91 (no sharp cut-off); inconclusive means no clear call, values can overlap the other calls; inactive means mostly above about 0.92.
Assay: chemical genetic growth profiling, strain panel (AID 1159580);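 further: tested at 20 µM; growth read once vehicle control cultures reached saturation at 30 °C; 1 = growth at the plate median or of vehicle wells; lower values mean less growth of the strain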
Details: growth OD

SMILES: CCCCCCCCCCCC[C@H](C(=O)O)[C@@H](C)C(=O)O
- normalized growth (S. cerevisiae deletion strains, locus YJR075W, strain HOC1, active compounds read low): 1.07
- normalized growth (S. cerevisiae deletion strains, locus YKL009W, strain mrt4, active compounds read low): 0.946
- normalized growth (S. cerevisiae deletion strains, locus YKL068W, active compounds read low): 0.996
- normalized growth (S. cerevisiae deletion strains, locus YKL085W, strain MDH1 (second series), active compounds read low): 0.975
- normalized growth (S. cerevisiae deletion strains, locus YKL085W, strain MDH1, active compounds read low): 0.975
- normalized growth (S. cerevisiae deletion strains, locus YKL160W, strain elf1, active compounds read low): 1
- normalized growth (S. cerevisiae deletion strains, locus YKL190W, strain CNB1, active compounds read low): 0.99
- normalized growth (S. cerevisiae deletion strains, locus YKR001C, strain vps1, active compounds read low): 0.982
- normalized growth (S. cerevisiae deletion strains, locus YKR026C, strain gcn3, active compounds read low): 0.965
- normalized growth (S. cerevisiae deletion strains, locus YKR091W, strain srl3, active compounds read low): 0.974
- normalized growth (S. cerevisiae deletion strains, locus YLL001W, strain dnm1, active compounds read low): 1.01
- normalized growth (S. cerevisiae deletion strains, locus YLL026W, active compounds read low): 0.987
- normalized growth (S. cerevisiae deletion strains, locus YLL041C, strain sdh2, active compounds read low): 0.973
- normalized growth (S. cerevisiae deletion strains, locus YLR027C, strain aat2, active compounds read low): 0.992
- normalized growth (S. cerevisiae deletion strains, locus YLR039C, strain RIC1, active compounds read low): 1.04
- normalized growth (S. cerevisiae deletion strains, locus YLR058C, strain SHM2, active compounds read low): 0.994
- normalized growth (S. cerevisiae deletion strains, locus YLR102C, strain apc9, active compounds read low): 1.01
- normalized growth (S. cerevisiae deletion strains, locus YLR113W, strain HOG1, active compounds read low): 0.903
- normalized growth (S. cerevisiae deletion strains, locus YLR221C, strain rsa3, active compounds read low): 1
- normalized growth (S. cerevisiae deletion strains, locus YLR258W, strain gsy2, active compounds read low): 0.979
- normalized growth (S. cerevisiae deletion strains, locus YLR262C, strain YPT6 (second series), active compounds read low): 0.934
- normalized growth (S. cerevisiae deletion strains, locus YLR262C, strain YPT6, active compounds read low): 1.12
- normalized growth (S. cerevisiae deletion strains, locus YLR268W, strain sec22, active compounds read low): 1.02
- normalized growth (S. cerevisiae deletion strains, locus YLR320W, strain mms22, active compounds read low): 1.01
- normalized growth (S. cerevisiae deletion strains, locus YLR330W, strain CHS5, active compounds read low): 0.986
- normalized growth (S. cerevisiae deletion strains, locus YLR342W, strain FKS1 (second series), active compounds read low): 1.02
- normalized growth (S. cerevisiae deletion strains, locus YLR342W, strain FKS1, active compounds read low): 0.986
- normalized growth (S. cerevisiae deletion strains, locus YLR357W, strain rsc2, active compounds read low): 0.994
- normalized growth (S. cerevisiae deletion strains, locus YLR370C, strain arc18, active compounds read low): 0.975
- normalized growth (S. cerevisiae deletion strains, locus YLR371W, strain rom2, active compounds read low): 1.01
- normalized growth (S. cerevisiae deletion strains, locus YLR384C, strain iki3, active compounds read low): 0.974
- normalized growth (S. cerevisiae deletion strains, locus YLR418C, strain cdc73, active compounds read low): 1.02
- normalized growth (S. cerevisiae deletion strains, locus YML016C, strain PPZ1, active compounds read low): 0.982
- normalized growth (S. cerevisiae deletion strains, locus YML032C, strain rad52, active compounds read low): 1.01
- normalized growth (S. cerevisiae deletion strains, locus YML120C, strain ndi1, active compounds read low): 0.991
- normalized growth (S. cerevisiae deletion strains, locus YML124C, strain tub3, active compounds read low): 0.998
- normalized growth (S. cerevisiae deletion strains, locus YMR058W, strain fet3, active compounds read low): 0.998
- normalized growth (S. cerevisiae deletion strains, locus YMR078C, strain ctf18, active compounds read low): 0.995
- normalized growth (S. cerevisiae deletion strains, locus YMR125W, strain sto1, active compounds read low): 0.98
- normalized growth (S. cerevisiae deletion strains, locus YMR129W, active compounds read low): 0.971
- normalized growth (S. cerevisiae deletion strains, locus YMR205C, strain PFK2, active compounds read low): 1
- normalized growth (S. cerevisiae deletion strains, locus YMR223W, strain ubp8, active compounds read low): 1.03
- normalized growth (S. cerevisiae deletion strains, locus YMR231W, strain pep5, active compounds read low): 0.927 (active)
- normalized growth (S. cerevisiae deletion strains, locus YMR263W, strain SAP30, active compounds read low): 0.996
- normalized growth (S. cerevisiae deletion strains, locus YMR307W, strain GAS1, active compounds read low): 1.06
- normalized growth (S. cerevisiae deletion strains, locus YNL067W, strain RPL9B, active compounds read low): 1.01
- normalized growth (S. cerevisiae deletion strains, locus YNL071W, strain lat1, active compounds read low): 0.968
- normalized growth (S. cerevisiae deletion strains, locus YNL128W, strain TEP1, active compounds read low): 1.01
- normalized growth (S. cerevisiae deletion strains, locus YNL153C, strain GIM3, active compounds read low): 0.994
- normalized growth (S. cerevisiae deletion strains, locus YNL183C, strain NPR1, active compounds read low): 0.91
- normalized growth (S. cerevisiae deletion strains, locus YNL209W, strain ssb2, active compounds read low): 0.995
- normalized growth (S. cerevisiae deletion strains, locus YNL233W, strain BNI4, active compounds read low): 1
- normalized growth (S. cerevisiae deletion strains, locus YNL248C, strain rpa49, active compounds read low): 1
- normalized growth (S. cerevisiae deletion strains, locus YNL250W, strain rad50, active compounds read low): 1.02
- normalized growth (S. cerevisiae deletion strains, locus YNL271C, strain bni1, active compounds read low): 1.01
- normalized growth (S. cerevisiae deletion strains, locus YNL298W, strain CLA4, active compounds read low): 0.972
- normalized growth (S. cerevisiae deletion strains, locus YNL307C, strain MCK1, active compounds read low): 1.01
- normalized growth (S. cerevisiae deletion strains, locus YNL322C, strain KRE1 (second series), active compounds read low): 0.968
- normalized growth (S. cerevisiae deletion strains, locus YNL322C, strain KRE1, active compounds read low): 0.989
- normalized growth (S. cerevisiae deletion strains, locus YNR049C, strain mso1, active compounds read low): 0.979
- normalized growth (S. cerevisiae deletion strains, locus YNR052C, strain pop2, active compounds read low): 1.02
- normalized growth (S. cerevisiae deletion strains, locus YOL006C, strain TOP1, active compounds read low): 1.04
- normalized growth (S. cerevisiae deletion strains, locus YOL012C, strain htz1): 1.2
- normalized growth (S. cerevisiae deletion strains, locus YOL147C, strain pex11, active compounds read low): 0.997
- normalized growth (S. cerevisiae deletion strains, locus YOR001W, strain rrp6, active compounds read low): 0.984
- normalized growth (S. cerevisiae deletion strains, locus YOR061W, strain CKA2, active compounds read low): 0.994
- normalized growth (S. cerevisiae deletion strains, locus YOR069W, strain VPS5, active compounds read low): 0.989
- normalized growth (S. cerevisiae deletion strains, locus YOR070C, strain gyp1, active compounds read low): 0.987
- normalized growth (S. cerevisiae deletion strains, locus YOR080W, strain dia2, active compounds read low): 0.962
- normalized growth (S. cerevisiae deletion strains, locus YOR083W, strain WHI5, active compounds read low): 1.01
- normalized growth (S. cerevisiae deletion strains, locus YOR106W, strain vam3, active compounds read low): 1.02
- normalized growth (S. cerevisiae deletion strains, locus YOR136W, strain idh2, active compounds read low): 1.03
- normalized growth (S. cerevisiae deletion strains, locus YOR144C, strain elg1, active compounds read low): 1
- normalized growth (S. cerevisiae deletion strains, locus YOR184W, strain ser1, active compounds read low): 1.04
- normalized growth (S. cerevisiae deletion strains, locus YOR231W, strain MKK1, active compounds read low): 0.963
- normalized growth (S. cerevisiae deletion strains, locus YOR265W, strain rbl2, active compounds read low): 0.985
- normalized growth (S. cerevisiae deletion strains, locus YOR270C, strain vph1, active compounds read low): 1.02
- normalized growth (S. cerevisiae deletion strains, locus YOR290C, strain snf2, active compounds read low): 1
- normalized growth (S. cerevisiae deletion strains, locus YOR316C, strain cot1, active compounds read low): 1.01
- normalized growth (S. cerevisiae deletion strains, locus YPL051W, strain arl3, active compounds read low): 0.983
- normalized growth (S. cerevisiae deletion strains, locus YPL055C, strain LGE1, active compounds read low): 1.03
- normalized growth (S. cerevisiae deletion strains, locus YPL078C, strain atp4, active compounds read low): 0.971
- normalized growth (S. cerevisiae deletion strains, locus YPL106C, strain sse1, active compounds read low): 0.952
- normalized growth (S. cerevisiae deletion strains, locus YPL240C, strain hsp82, active compounds read low): 0.973
- normalized growth (S. cerevisiae deletion strains, locus YPL241C, strain CIN2, active compounds read low): 0.99
- normalized growth (S. cerevisiae deletion strains, locus YPL256C, strain CLN2, active compounds read low): 0.949
- normalized growth (S. cerevisiae deletion strains, locus YPR119W, strain clb2, active compounds read low): 0.986
- normalized growth (S. cerevisiae deletion strains, locus YPR141C, strain kar3, active compounds read low): 1.03
- normalized growth (S. cerevisiae deletion strains, locus YPR163C, strain tif3, active compounds read low): 1.02
- normalized growth (S. cerevisiae deletion strains, locus YPR167C, strain met16, active compounds read low): 1.01
- normalized growth (S. cerevisiae deletion strains, strain wtn01, active compounds read low): 1.01
- normalized growth (S. cerevisiae strains, strain wild type, active compounds read low): 0.992

— PubChem BioAssay AID1159580 (chemical genetic matrix, 2015)
